These results are taken from PubChem BioAssay AID1508625 (Wald Lab, School of Medicine, Case Western Reserve …, 2021).

The assay in a line: enhancers of NK cell killing of ovarian tumor cells, primary screen, imaging, OVCAR3, primary NK cells, calcein-AM imaging (AID 1508625).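 Also: compound given to NK cells 16 h before adding targets at 1.5 to 1 ratio.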 Particulars: OVCAR3 lysis by primary NK cells, at 5 µM; z-score: measured here: robust Z-score, single-point normalisation.

`CCN(CC)CCCn1c(=S)[nH]c2cc(C(=O)OC)ccc2c1=O`: the corrected activity, negative = more killing was -3.76% and the z-score was -0.997.

For the molecule `COc1cc2c(cc1NC(=O)COc1ccccc1F)oc1ccccc12`, the corrected activity, negative = more killing is 0.193% and the z-score was 0.0792.

For the molecule `COc1cccc(-c2nnc(-c3ccc([N+](=O)[O-])cc3)o2)c1`, the corrected activity, negative = more killing was 1.18% and the z-score was 0.417.

Consider `COc1ccc(C(N)=NOC(=O)c2cc(Cl)ccc2Cl)cc1`, for which the corrected activity, negative = more killing was -1.41% and the z-score is -0.786.

Regarding `Cc1ccc(OCC(=O)Nc2ccc(N3CCOCC3)c(Cl)c2)cc1`, the corrected activity, negative = more killing was -5.7% and the z-score was -1.77.

With `Cc1cccc(C(=O)N2N=C(C(F)(F)F)CC2(O)C(C)(C)C)c1` (stereo not drawn), the corrected activity, negative = more killing was -2.49% and the z-score was -0.95.

`O=C(c1ccc2c(=O)n(-c3ccc(F)cc3)c(=S)[nH]c2c1)N1CCc2ccccc2C1`: the corrected activity, negative = more killing is -0.906% and the z-score is -0.288.

Turning to `Cc1cccc(C)c1OCCCCCCN1CCOCC1`, the corrected activity, negative = more killing was -1.15% and the z-score is -0.473.

On to `CC(=O)Nc1ccc(N=Cc2ccc(C)cc2)cc1`, for which the corrected activity, negative = more killing was -3.8% and the z-score was -0.8.

Regarding `N#Cc1ccccc1NC(=O)CSc1nnc(N)s1`, the corrected activity, negative = more killing is 2.04% and the z-score is 0.632.

Turning to `CCOc1ccc(OCC)c(NC(=O)C2(S(=O)(=O)c3ccc(Cl)cc3)CC2)c1`, the corrected activity, negative = more killing is -4.65% and the z-score was -1.32.

On to `CC(Oc1cccc(Cl)c1)C(=O)NC1CC(C)(C)NC(C)(C)C1` (stereo not drawn), for which the corrected activity, negative = more killing was 0.623% and the z-score was 0.347.

For the molecule `Oc1cccc(CN2CCN3CCCC3C2C2CCCCC2)c1` (stereo not drawn), the corrected activity, negative = more killing was -0.454% and the z-score is -0.198.

With `COc1cc(OC)cc(C(=O)N2CCN(C3CCC(C)CC3)CC2)c1` (stereo not drawn), the corrected activity, negative = more killing is -1.69% and the z-score was -0.755.

Turning to `Cc1ccc(-c2nc3ccccc3c(C(=O)O)c2C)cc1`, the corrected activity, negative = more killing was -2.28% and the z-score was -1.18.

In the case of `O=C(CCCn1c(=S)[nH]c2cc3c(cc2c1=O)OCO3)NCCCN1CCOCC1`, the corrected activity, negative = more killing was -7.74% and the z-score is -2.05.

In the case of `CC(C)NCCCCOc1ccccc1-c1ccccc1`, the corrected activity, negative = more killing was 1.68% and the z-score is 0.626.

For `Cc1ccc(C(=O)Nc2cccc(C(=O)N3CCOCC3)c2)cc1Cl`, the corrected activity, negative = more killing is -0.0326% and the z-score is -0.0182.

In the case of `O=C(CSc1nc2cc3c(cc2c(=O)n1Cc1ccco1)OCO3)NCc1ccccc1`, the corrected activity, negative = more killing was -4.67% and the z-score is -1.24.

Regarding `C#CCN1C(=O)C(O)(CC(=O)c2ccc(OC)c(OC)c2)c2cc(Br)ccc21` (stereo not drawn), the corrected activity, negative = more killing is -5.04% and the z-score was -1.51.

With `COc1cc2nc(SCC(=O)Nc3cc(C(F)(F)F)ccc3Cl)n(Cc3ccco3)c(=O)c2cc1OC`, the corrected activity, negative = more killing was -3.79% and the z-score was -1.

As for `C=CCN1C(=O)C(=Cc2ccc(OCc3ccccc3Cl)c(OC)c2)SC1=S`, the corrected activity, negative = more killing is -6.24% and the z-score was -1.98.

Consider `CCOC(=O)c1ccc2c(c1)[C@@H]1C=CC[C@@H]1[C@H](c1ccccc1Br)N2`, for which the corrected activity, negative = more killing was 3.06% and the z-score is 0.914.

For the molecule `CC1=NNC(=O)C1CCC(=O)NN=Cc1ccncc1` (stereo not drawn), the corrected activity, negative = more killing was -4.86% and the z-score is -2.12.
